Screening data as filed in PubChem.
HCV inhibitor: blocks hepatitis C virus | Huh7.5.1 HCVcc-Cre infection, luciferase reporter, 44 h | Potency, µM (series often up to 41.8 µM), hits mostly inhibitors | 340,000 compounds, 3.4% hits | AID 651820; active means well fitted inhibition curve with a large enough effect; inconclusive means small, poorly fitted or top-dose-only effect, or another doubt; inactive means no such curve, though single readings can be large or run the other way
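1,000 cells/well; 4 h culture; + compound; + HCVcc-Cre (~0.5 moi); 44 h; luciferase substrate, RT 15 min; read 15 sec.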
LASV entry inh: inhibitors of Lassa virus binding or cell entry; Lassa virus pseudotype entry inhibition, cell reporter; Potency, µM (top dose mostly 37.9 µM), usual class: inhibitors; 300,000 compounds, 1.2% hits; calls by dose curve; tested in HEK293 cells; further: nearly all actives have a fitted effect of over 50% in size
HCMV inh: human cytomegalovirus inhibition | activity change, negative = inhibition, % at 57.5 µM | HFF cells, HCMV-luciferase reporter, 72 h; stronger effect = lower value | 410,000 compounds, 4.5% hits; in the data active means activity change below about -60%; inconclusive means no clear call, values can overlap the other calls; inactive means above about -39%
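Two-dose cell screen: HFF monolayers treated with compounds and infected with luciferase-expressing HCMV at 1 PFU/cell, 72 h at 37C, then lysed for luciferase measurement.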
FMDV inh: foot and mouth disease virus antiviral activity | FMDV antiviral cell-based qHTS | Potency, µM (top dose mostly 57.9 µM), most hits filed as inhibitors | 410,000 compounds, 1.2% hits | AID 1159524; calls by dose curve; tested in HEK293T cells; further: read-out not given here; nearly all actives have a fitted effect of over 45% in size
MARV entry inh: Marburg virus entry inhibition; Marburg virus pseudotyped entry inhibition, cell reporter; Potency, µM (highest dose often 37.8 µM), hits mostly inhibitors; 300,000 compounds, 1.8% hits; calls by dose curve; tested in HEK293 cells
Each line names hits and unclear results; the compound was inactive in the other large screens; ! = repeats disagree. In the library only some 7.9% were active in any assay of this set; here they are far more common.

Cc1ccc(-n2c(O)c(C=NCc3ccccn3)c3ccccc3c2=O)cc1	HCV inhibitor inconclusive, HCMV inh -65
CCCCCCCCCCCNC(=O)c1ccoc1C	MARV entry inh inconclusive
CN1c2ccccc2C(C)(C)C12C=Cc1cc(O)ccc1O2 (stereo not given)	HCV inhibitor 5.6µM, LASV entry inh 15µM, MARV entry inh inconclusive (no result: FMDV inh)
C=C1C(=O)[C@]23C[C@H]1CCC2[C@@]1(C)C(C[C@@H]3O)[C@](C)(C(=O)OC)CC[C@@H]1OC(C)=O (stereo not given in full)	HCMV inh -101.5, FMDV inh 8.91µM (no result: HCV inhibitor, LASV entry inh, MARV entry inh)
Cc1ccccc1CN1CCc2nnc(C(C)NC(=O)C3CCN(C)CC3)n2CC1 (stereo not given)	none (no result: HCV inhibitor, LASV entry inh, HCMV inh, MARV entry inh)
O=C(COc1ccccc1F)NNC(=O)Cn1c(=O)cnc2ccccc21	HCV inhibitor inconclusive (no result: LASV entry inh, MARV entry inh)
COc1ccc(NC(=S)N2CCN(S(=O)(=O)c3ccc(C)cc3)CC2)cc1	HCMV inh -60.6
CCn1cc(C(=O)NCCc2ccc(Cl)cc2)c(=O)c2cc(S(=O)(=O)N(C)C)ccc21	none (no result: LASV entry inh, MARV entry inh)
COc1ccccc1/C=C/C(=O)OCC(=O)c1c(N)n(C)c(=O)n(C)c1=O	MARV entry inh 0.89µM
CCCC1=Nc2cc(C(=O)NCCCN(CC)CC)ccc2Sc2ccccc21	LASV entry inh inconclusive, MARV entry inh inconclusive (no result: HCV inhibitor)
COc1ccc(/C=C2\CN(Cc3ccccc3)C/C(=C\c3ccc(OC)c(O)c3)C2=O)cc1O	HCV inhibitor 6.3µM, LASV entry inh inconclusive, HCMV inh -101, MARV entry inh inconclusive
O=C(NC1CCN(Cc2ccccc2)CC1)c1ccc(Cn2c(=S)[nH]c3ccc(N4CCOCC4)cc3c2=O)cc1	HCV inhibitor inconclusive, LASV entry inh inconclusive, MARV entry inh 2.8µM
Cc1ccccc1Cn1nnc2c1C(=O)c1ccccc1C2=O	HCV inhibitor inconclusive, MARV entry inh inconclusive
CCN1/C(=C/c2ccc3cc(C)ccc3[n+]2CC)Sc2cc(C)c(C)cc21	HCV inhibitor 1.1µM, LASV entry inh 2µM, HCMV inh -100, FMDV inh inconclusive, MARV entry inh inconclusive
COc1ccccc1NC(=S)N(Cc1cccs1)C1CCCC1	HCMV inh inconclusive, MARV entry inh inconclusive
COc1ccc(Br)c2c1-c1nc(NC(=O)c3ccccc3SC)sc1C2	HCMV inh -63 (no result: HCV inhibitor)
CCOC(=O)CSc1nc2ccccc2c(=O)n1Cc1ccco1	HCV inhibitor 13µM (no result: FMDV inh)
Cc1nc2cccnc2n1-c1cccc(C(=O)N2CCN(c3cccc(Cl)c3)CC2)c1	LASV entry inh inconclusive, FMDV inh 25µM (no result: HCV inhibitor, MARV entry inh)
CCn1cc(C(=O)NCc2ccc(Cl)cc2)c(=O)c2cc(S(=O)(=O)N(C)C)ccc21	HCV inhibitor inconclusive, LASV entry inh inconclusive, HCMV inh -71.0, MARV entry inh inconclusive
Oc1ccc([C@@H]2CNCc3sccc32)cc1O	none (no result: HCV inhibitor, LASV entry inh, HCMV inh, FMDV inh)
CC1(C)CN(c2ccccc2)C(=O)[C@H]1CC(=O)Nc1ccccc1	none (no result: HCV inhibitor, LASV entry inh, MARV entry inh)
COC(=O)[C@]1(C)N[C@H](CN(C)C(=O)c2ccccc2)[C@@H]2C(=O)N(C)C(=O)[C@@H]21	HCV inhibitor 4µM (no result: LASV entry inh, MARV entry inh)
Cn1c2ccccc2c(=O)c2ccc(C#CC3(O)CCCCC3)cc21	HCV inhibitor 10µM, HCMV inh inconclusive (no result: LASV entry inh, MARV entry inh)
Cc1ccccc1Nc1c(N)c(=O)oc2ccccc12	FMDV inh inconclusive
Cc1nnc(SCC(=O)Nc2cccc([N+](=O)[O-])c2)n1CC1CCCO1 (stereo not given)	none
COc1ccc(CN2CCOc3ccc(CN4CCC(O)(c5cccnc5)CC4)cc3C2)c(C)c1C	none (no result: HCV inhibitor, LASV entry inh, HCMV inh, MARV entry inh)
O=C(CCNS(=O)(=O)c1cccs1)NCc1ccccc1	none
CNc1nc(N)c([N+](=O)[O-])c(Nc2cccc(F)c2)n1	HCV inhibitor 22µM
CCC(c1nnnn1Cc1ccco1)N(CCc1ccccc1)Cc1cc2cc(C)ccc2[nH]c1=O (stereo not given)	HCV inhibitor inconclusive, LASV entry inh inconclusive, MARV entry inh inconclusive
Clc1cccc(-n2ncc3c(NC4CCCCC4)ncnc32)c1	LASV entry inh inconclusive (no result: HCV inhibitor, MARV entry inh)
COc1ccc(-c2cn3nc(SCC(=O)Nc4cccc(C)c4C)ccc3n2)cc1	none (no result: HCV inhibitor, MARV entry inh)
COc1ccc(C2C=C(c3ccc(Br)cc3)Nc3nnnn32)c(OC)c1 (stereo not given)	HCMV inh -72.1 (no result: HCV inhibitor, MARV entry inh)
CCOC(=O)c1c(NC(=O)CSc2nnc(C)s2)sc2c1CCC(C)C2 (stereo not given)	HCV inhibitor 11µM, LASV entry inh inconclusive, MARV entry inh inconclusive
O=C(NCCC1=CCCCC1)c1ccc(=O)oc1	none
O=C(CN1C(=O)CCC1=O)c1ccc(-c2ccccc2)cc1	LASV entry inh inconclusive, MARV entry inh inconclusive
Cc1ccccc1C(=O)Nc1nnc(-c2ccco2)s1	HCV inhibitor 11µM, LASV entry inh 4.1µM, FMDV inh inconclusive, MARV entry inh 1.3µM
C=CCN1[C@@H](C)[C@H](c2ccccc2)Oc2cccc(NCCc3ccccc3)c2S1(=O)=O	none (no result: HCV inhibitor, LASV entry inh, FMDV inh, MARV entry inh)
C=CCNc1nc(N)c([N+](=O)[O-])c(Nc2cccc(Cl)c2)n1	HCV inhibitor 2.8µM (no result: LASV entry inh, MARV entry inh)
COc1ccc(/C=C/C(=O)C(C(N)=O)=C2SCCS2)cc1	HCMV inh -101
CN1CCN(C(=O)c2cc3c(s2)-c2ccccc2S(=O)(=O)C3)CC1	none (no result: LASV entry inh, MARV entry inh)
COc1ccc(-c2nn(CC(=O)NCCc3ccccc3)c(=S)n2C)cc1	HCV inhibitor inconclusive, LASV entry inh 13µM, HCMV inh -96, MARV entry inh inconclusive
CC(C)(C)c1ccc(-n2nc(C(N)=O)c(O)cc2=O)cc1	MARV entry inh inconclusive
CC1(C2CCN(Cc3c[nH]c4ccccc34)CC2)NC(=O)N(CCN2CCOCC2)C1=O (stereo not given)	none (no result: HCV inhibitor, LASV entry inh, HCMV inh, MARV entry inh)
COc1cc(CNCc2ccco2)ccc1OCc1ccccc1	HCV inhibitor 11µM, MARV entry inh inconclusive (no result: FMDV inh)
COc1ccc([C@@H]2[C@H](C(=O)N3CCCC3)CC(=O)N2C(=O)c2ccccc2)cc1	none (no result: HCV inhibitor, LASV entry inh, FMDV inh, MARV entry inh)
Cc1ccc(-c2nnc(NCc3ccccc3)c3ccccc23)cc1	HCV inhibitor 11µM, FMDV inh inconclusive
C=C1C(=O)O[C@@H]2[C@H]1[C@@H](OC(=O)/C(C)=C/C)C/C(C)=C\C(=O)/C=C(\C)[C@@H]2O	HCV inhibitor 11µM, HCMV inh -98, FMDV inh 28µM (no result: LASV entry inh, MARV entry inh)
CCn1c(O)c(C(=O)C[C@@H]2NCCc3ccccc32)c(=O)n(CC)c1=S	none (no result: HCV inhibitor, LASV entry inh, HCMV inh, FMDV inh)
Cc1cc(C)c(O)c(-c2cc(C(=O)Nc3ccc(S(=O)(=O)N4CCOCC4)cc3)[nH]n2)c1	HCV inhibitor 10µM, LASV entry inh inconclusive, HCMV inh -76, FMDV inh inconclusive, MARV entry inh inconclusive
COC(=O)[C@@H]1[C@@H](CO)[C@@H]2Cn3c(ccc(Br)c3=O)[C@H]1N2CCc1ccccc1	none (no result: HCV inhibitor, LASV entry inh, FMDV inh, MARV entry inh)
